Here are results for 28 molecules from PubChem BioAssay AID1558 (National Center for Advancing Translational Sciences (NCATS), 2009).

For the assay, the target named is Microtubule-associated protein tau (Homo sapiens) (UniProt P10636). In words: Confirmation Concentration-Response Assay for Inhibitors of Tau Fibril Formation, Thioflavin T Binding. An outline of the steps: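 Heparin (20 uM final) induced fibrillization of human tau K18 P301L (15 uM unlabeled plus 0.24 uM Alexa 594-labeled, final) in 100 mM sodium acetate pH 7 with compound, 6 hr at 37 C. ThT (30 uM final) added, read after 1 hr (ex 450, em 510 nm).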
Chain of Microtubule-associated protein tau (Homo sapiens) (P10636 561-689 P618L limits assumed): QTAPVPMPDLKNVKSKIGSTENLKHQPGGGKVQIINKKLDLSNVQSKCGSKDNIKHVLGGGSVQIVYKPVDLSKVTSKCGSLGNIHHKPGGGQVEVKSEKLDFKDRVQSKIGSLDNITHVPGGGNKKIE

“And” between values parts separate entries of the source, which are not always exact repeats. Identical values can stand only once. Results filed as inconclusive are left out. Entries that show only a call come without a potency. The source made the active and inactive calls. Calls come from the whole dose curve; as a rule, active = well fitted inhibition curve with a large enough effect; inconclusive = small, poorly fitted or top-dose-only effect; inactive = flat fitted curve, though single readings scatter.

For the molecule `Cn1cc(Cl)c(C(=O)Nc2cccc(Cl)c2Cl)n1`, the Potency entry was “inactive”.

Turning to `COc1ccc2c(c1)c(CC(=O)N1CCOCC1)c(C)n2C(=O)c1ccc(Cl)cc1`, the Potency entry was “inactive”.

As for `CN(c1ccccc1)S(=O)(=O)c1nnc(NC(=O)COc2ccccc2)s1`, the Potency entry is “inactive”.

In the case of `Oc1ccccc1CNc1cccc2cccnc12`, the Potency is 39.8 µM (active).

For `COc1ccc2c(c1)c(CC(=O)Nc1ccc(C(C)=O)cc1)c(C)n2C(=O)c1ccc(Cl)cc1`, the Potency entry was “inactive”.

For `CC1CCc2c(sc(NC(=O)Cc3ccccc3)c2C(=O)Nc2ccc(Cl)cc2)C1` (stereo not drawn), the Potency result is “inactive”.

Regarding `O=C(O)CC1S/C(=N/N=C/c2ccc(-c3ccc(Cl)cc3[N+](=O)[O-])o2)NC1=O` (stereo not drawn), the Potency was 1.58 µM (active).

Turning to `COc1ccc(OC)c(NC(=O)c2c(NCc3cccs3)sc3c2CCCC3)c1`, the Potency entry was “inactive”.

Take `COc1ccc2oc(-c3ccc(NC(=O)c4ccc(N5CCOCC5)c([N+](=O)[O-])c4)cc3)nc2c1`: the Potency result was “inactive”.

Regarding `NC(=O)c1nn(-c2ccccc2)c(=O)c2c(N)scc12`, the Potency was 4.47 µM (active).

On to `Cc1ccc(NC(=O)N2CCN(c3ccccn3)CC2)cc1`, for which the Potency entry is “inactive”.

As for `CCOC(=O)c1nn(-c2ccc(F)cc2)c(=O)c2c(N)scc12`, the Potency is 5.01 µM (active).

`COC(=O)C1CCc2sc(NC(=O)Cc3ccccc3)c(C(=O)Nc3ccc(Cl)cc3)c21` (stereo not drawn): the Potency entry is “inactive”.

As to `Nc1cc(-c2ccncc2)c[nH]c1=O`, the Potency is 10 µM (active).

With `NC[C@@H](O)c1ccc(O)c(O)c1`, the Potency entry is “inactive”.

Turning to `CCN(CC)c1ccc2oc(=O)c(C)nc2c1`, the Potency was 10 µM (active).

Regarding `Nc1nn(-c2ccccc2)c(=O)c2c(N)scc12`, the Potency is 5.01 µM (active).

Consider `CC(=O)Nc1nc(C)c(-c2csc(Nc3ccc(O)cc3)n2)s1`, for which the Potency was 15.8 µM (active).

Regarding `CCOC(=O)c1nn(-c2ccccc2)c(=O)c(C#N)c1C`, the Potency entry was “inactive”.

On to `COc1ccc(NC(=O)c2c(NC(=O)Cc3ccccc3)sc3c2CCCC3)cc1`, for which the Potency result was “inactive”.

With `O=C(Nc1ccc(-c2nc3ccccc3o2)cc1)c1ccc(N2CCOCC2)c([N+](=O)[O-])c1`, the Potency is 1.12 µM (active).

With `COC(=O)c1c(N)sc2c1C(C(=O)OC)CC2` (stereo not drawn), the Potency entry is “inactive”.

In the case of `Nc1scc2c(CO)nn(-c3ccccc3)c(=O)c12`, the Potency was 3.98 µM (active).

For `Nc1nc2cc(S(=O)(=O)NC3=NCCCCC3)ccc2s1`, the Potency is 20 µM (active).

In the case of `COc1ccc(NC(=O)C2CCN(S(=O)(=O)c3c(C)noc3/C=C/c3cccs3)CC2)cc1Cl`, the Potency result was “inactive”.

As for `O=C(Cc1ccccc1)Nc1sc2c(c1C(=O)Nc1ccc(Cl)cc1)CCOC2`, the Potency entry is “inactive”.

As for `CCOC(=O)c1nn(-c2ccccc2)c(=O)c2c(N)scc12`, the Potency was 3.98 µM (active) and 7.94 µM (active).

In the case of `Nc1scc2c(C(=O)NCc3ccccc3)nn(-c3ccccc3)c(=O)c12`, the Potency was 7.08 µM (active).
